# Results: PubChem BioAssay AID1421 (Emory University Molecular Libraries Screening Center, 2008)
# Out of some 1,300 compounds screened, about 140 (11%) were called active. Only a sample is shown. Results with a measured potency or affinity are listed apart. A number with no mark means an inactive call. No rule for the calls is given here.
# Molecular target: Prostaglandin E2 receptor EP2 subtype (Homo sapiens) (UniProt P43116)
# Assay: EP2 receptor modulators, dose response, cell-based, human EP2, PGE2 EC50 shift (AID 1421)
# Details: EP2-expressing cells, PGE2 EC50 shift by compound; at 20 µM
# Prostaglandin E2 receptor EP2 subtype (Homo sapiens), sequence (P43116 whole entry, looked up): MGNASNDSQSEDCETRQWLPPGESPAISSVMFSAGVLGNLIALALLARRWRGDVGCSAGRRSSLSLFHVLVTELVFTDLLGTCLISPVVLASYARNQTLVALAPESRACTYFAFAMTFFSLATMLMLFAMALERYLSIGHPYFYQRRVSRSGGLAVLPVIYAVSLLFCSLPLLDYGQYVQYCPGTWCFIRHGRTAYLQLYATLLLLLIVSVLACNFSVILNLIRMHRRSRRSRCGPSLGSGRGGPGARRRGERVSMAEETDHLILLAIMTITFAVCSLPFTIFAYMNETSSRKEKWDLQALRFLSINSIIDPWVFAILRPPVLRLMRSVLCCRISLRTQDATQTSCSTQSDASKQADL
row,Compound,PGE2 EC50 with compound [nM]
1,C=CCn1c(SCC(N)=O)nc(C)cc1=O,0.82
2,C=CCn1c(SCc2c(C)noc2C)nc2sc(C)c(C)c2c1=O,0.57
3,CC(=O)Nc1ccc(C2=NN(c3ccccc3)C(c3cccs3)C2)cc1 (configuration not stated),0.32
4,CCCCCn1c(CN2CCN(c3cc(Cl)ccc3C)CC2)nc2c1c(=O)[nH]c(=O)n2C,1.94
5,Brc1ccc(Cn2c(-c3cncs3)nc3ccccc32)cc1,0.43
6,CCn1c2ccccc2c2cc(/C=N/n3c(C)nnc3C)ccc21,0.04
7,Cc1ccccc1OCc1nc2ccccc2c(=O)n1/N=C/c1ccco1,0.61
8,CN(c1ccccc1)C1CCCCC1NS(=O)(=O)c1ccc(Cl)cc1 (configuration not stated),0.38
9,N#CCSc1nc2c(c(C3CC=CCC3)c1C#N)CCC2 (configuration not stated),0.5
10,CSc1ccccc1NC(=O)COc1ccc(Cl)cc1C,0.35
11,CN(CC(=O)Nc1ccccc1-c1ccccc1)Cc1ccccc1Cl,0.6
12,C(=N\N1CCN(C2c3ccccc3-c3ccccc32)CC1)/c1cccnc1,0.43
13,COC(=O)c1c(NC(NC(=O)C(C)C)C(Cl)(Cl)Cl)sc2c1CCCC2 (configuration not stated),0.51
14,N/C(CSc1nc(-c2ccccc2)c(-c2ccccc2)o1)=N\O,0.37
15,O=C(O)CSc1cc(-c2ccccc2)nc2ccccc12,1.19
16,C=CCC(=O)OCCCCCCOc1ccc(C(=O)O)cc1,0.73
17,CC(C)Oc1ccc(/C=C(/NC(=O)c2ccccc2)C(=O)NCCC(=O)O)cc1,0.98
18,Cc1ccc(C(=O)OCC(=O)Nc2ccccc2Sc2ccccc2)cc1C,0.26
19,CN(/N=C/C=C/c1ccccc1)C1=NS(=O)(=O)c2ccccc21,0.14
20,CCC(C)(C)n1nnnc1C(c1ccncc1)N1CCC(Cc2ccccc2)CC1 (configuration not stated),1.27
21,CC1=CC(C)(C)N(S(=O)(=O)c2ccc(C)cc2)c2cc(C)ccc21,0.39
22,CC1(c2cc([N+](=O)[O-])cc([N+](=O)[O-])c2)CC(C)(C)N(C(=O)c2ccccc2)c2ccccc21 (configuration not stated),0.35
23,CCOP(=O)(OCC)c1nc(-c2ccccc2)oc1NCc1ccccc1,0.36
24,O=C(O)c1cccc(NN=C2c3ccccc3-c3ccccc32)c1,0.74

row,Compound,PGE2 EC50 with compound [nM]
1,O=c1c2oc3ccccc3c2[nH]c(=S)n1-c1ccccc1,1.48
2,CN=C1CC(SC)=C1c1ccc(C)cc1,2.68
3,Cc1cc(O)c(C=O)c2c1C(=O)Oc1c(C)c(O)c3c(c1O2)C(O)OC3=O (configuration not stated),0.42
4,O=C(NNc1ccc([N+](=O)[O-])cc1[N+](=O)[O-])C1C2CCCCC21 (configuration not stated),1.49
5,CCOC(=O)C1=C(C)N(C)C(C)=C(C(=O)OCC)C1c1ccsc1,0.71
6,O=C(Oc1ccc(-c2nccc(-c3ccccn3)n2)cc1)c1cccc(C(F)(F)F)c1,1.38
7,FC(F)(F)c1cccc(-c2cc3ccccc3nc2N2CCCC2)c1,0.54
8,CCCCOc1cc(C)nc(NCc2ccccc2)n1,0.31
9,COc1cnc(SCc2c(Cl)cccc2Cl)nc1Cl,0.18
10,COC(=O)CSc1nc2c(c(C3CC=CCC3)c1C#N)CCC2 (configuration not stated),0.61
11,Cn1c(=O)c2c(nc(CN3CCN(c4ccccc4)CC3)n2Cc2c(F)cccc2Cl)n(C)c1=O,0.37
12,CCn1c(=NC(=O)c2ccc(S(=O)(=O)N3CCOCC3)cc2)sc2cccc(OC)c21,1.76
13,Cn1c(=O)c2c(nc(SCC(=O)N3CCc4ccccc4C3)n2C)n(C)c1=O,0.76
14,COc1cc2ccccc2cc1C(=O)NC(=S)Nc1cc(C(=O)O)ccc1C,58.1
15,COc1cccc(N=c2oc3c(C)ncc(CO)c3cc2C(=O)Nc2ccccc2OC)c1,0.96
16,Cc1cc2cc3c(cc2nc1SCC(=O)OC(C)C)OCO3,0.21
17,Cc1cc(SCC(=O)c2ccccc2)nc2ccccc12,1.19
18,C=CCSc1nc(N(CC)CC)c2sccc2n1,0.61
19,O=c1c2ccccc2n(Cc2ccc(Cl)cc2)c(=O)n1Cc1ccco1,0.38
20,Cc1cccc(Cn2c(=O)n(Cc3ccco3)c(=O)c3ccccc32)c1,0.31
21,CCOC(=O)c1sc2nccc(N(C)C)c2c1N=CNOCc1ccccc1,0.21
22,c1ccn(-c2ncnc3sc4c(c23)CCCC4)c1,0.38
23,CSc1nnc2c3ccccc3c3ccccc3c2n1,0.24
